Assay results from the supplement of paper PMC6555819.

Columns and labels:
Assay in all cases: PBM binding z-score (relative to random genomic background probes); higher = stronger binding; sequences stand for … in GC…GCGATTGACAGCGTAGAATGAAGG
[1] = tested on: FXR:RXRa (NR concentration 270 nM, RXRa partner concentration 90 nM)
Method in brief: (§1)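 Binding z-scores take random background probes as their reference. They come from custom Agilent 4×180K protein-binding microarrays incubated 1 h with ligand-free nuclear receptor dimers, with antibodies against each partner (one per run) detecting binding. Scanned fluorescence was regression-normalized.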

[2] = tested on: LXRa:RXRa (NR concentration 270 nM, RXRa partner concentration 90 nM)
Method in brief: as §1

[3] = tested on: LXRa homodimer (NR concentration 270 nM)
Method in brief: as §1

[4] = tested on: LXRb:RXRa (NR concentration 270 nM, RXRa partner concentration 90 nM)
Method in brief: as §1

[5] = tested on: LXRb homodimer (NR concentration 270 nM)
Method in brief: as §1

[6] = tested on: PPARa:RXRa (NR concentration 270 nM, RXRa partner concentration 90 nM)
Method in brief: as §1

[7] = tested on: PPARg:RXRa (NR concentration 180 nM, RXRa partner concentration 90 nM)
Method in brief: as §1

[8] = tested on: PPARg:RXRa 270nM:90nM, anti-RXR (NR concentration 270 nM, RXRa partner concentration 90 nM)
Method in brief: as §1

[9] = tested on: PPARg:RXRa 30nM:10nM, anti-RXR (NR concentration 30 nM, RXRa partner concentration 10 nM)
Method in brief: as §1

[10] = tested on: PPARg:RXRa 90nM:30nM, anti-RXR (NR concentration 90 nM, RXRa partner concentration 30 nM)
Method in brief: as §1

Sequence | PBM binding z-score [1] | PBM binding z-score [2] | PBM binding z-score [3] | PBM binding z-score [4] | PBM binding z-score [5] | PBM binding z-score [6] | PBM binding z-score [7] | PBM binding z-score [8] | PBM binding z-score [9] | PBM binding z-score [10]
AGAATGAGGTAACCAAAGATCAGGGAAACGCTTG | -0.0845 | 3.81 | -0.311 | 0.439 | -0.22 | 1.21 | 1.15 | 0.888 | 0.575 | 0.541
CCATACGGGTCACTGACAGGTTATAGCATTTGGA | 4.49 | 4.04 | 0.394 | 3.31 | 0.0673 | 4.83 | 3.92 | 3.76 | 1.43 | 2.41
TGAATGAGGTTATACGATCAGGGAACGTTGCAAA | 1.76 | 1.37 | -0.238 | 1.05 | -0.18 | 2.91 | 1.33 | 1.79 | 0.555 | 1.1
TCTAGTTGGTCATAGGTCACACACTCGAAATGCG | 3.07 | 3.34 | 1.99 | 3.31 | 1.25 | 4.96 | 8.97 | 8.03 | 8.3 | 8.57
ATCTCTAGGTAACCAAGTTCAGTGTATGCCGAAC | 0.4 | 0.852 | 0.996 | 0.524 | 0.803 | 1.06 | 0.577 | 0.99 | 0.331 | 0.721
CAGCCTAGGTAAGGGCCAGTATAGGAGGAACGTT | -0.618 | -0.931 | -0.62 | -1.05 | -1.17 | -0.738 | -0.026 | -0.51 | -0.469 | -0.635
ATATGTATGTTATCGGGTCATTCAGTTTGCGCAT | 1.97 | 2.23 | 0.86 | 2.38 | 1.09 | 3.32 | 2.67 | 2.71 | 0.938 | 2.09
AGAATGTGGTTATTAAGATCAGGGAATTGCGGTC | 0.0647 | -0.0146 | 0.00993 | -0.0352 | 0.111 | -0.0476 | 0.144 | 0.078 | -0.037 | 0.417
CCTCGAAGGACAGAAGGTCAGAGCTGTCCGCTTT | 1.13 | 1.56 | 0.132 | 1.28 | -0.573 | 1.83 | 0.0228 | 0.429 | -0.598 | 0.107
CGTCAAAGTTCAACTATGGTAACGTAAAGCACGC | 6.59 | 6.03 | 3.91 | 4.34 | 2.3 | 4.97 | 4.9 | 5.62 | 2.24 | 4.52
CCGACTGGGGCAAAAAGGTTACCATACCATCCGG | 0.468 | 0.384 | -0.0503 | 1.14 | -0.735 | 2.38 | 1.48 | 1.95 | 0.214 | 1.25
TCGAGTCGGTTAGGGGCATTCAGAATGGCGTCGA | 0.0826 | -0.161 | -0.614 | 0.203 | -0.666 | 0.491 | -0.446 | 0.528 | 0.725 | 0.702
